The full data set covers some 8,800 targets. This sample favours those with a hit. About 0.5% of all pairs of compound and target were hits.
Tests used:
Assay in all cases: log2 fold change, soluble protein after heating vs DMSO (PISA); higher = thermal stabilisation; K562 lysate, 10 uM; active = over 0.2 and 3.5 SD of the protein, either way, in both replicates (recomputed)
ibrutinib = compound: C=CC(=O)N1CCC[C@@H](n2nc(-c3ccc(Oc4ccccc4)cc3)c3c(N)ncnc32)C1 [ibrutinib]
Method in brief: (§1)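 Thermal stability, expressed as log-two fold change relative to solvent controls, is given from duplicates. Crude K562 extract in PBS pH 7.4 with 1 mM MgCl2, at 1 mg/mL protein, was treated with 10 μM compound for 30 min and heated in aliquots for 3 min across 48°C-58°C. After pooling, adjustment to 0.5% NP-40 at 4°C and centrifugation at 21,000xg for 90 min, supernatant protein was measured by TMTpro 16plex LC-MS/MS with channel sums equalised.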

[1] = compound: CC(=O)c1cnc2ccc(-c3cc(Cl)c(O)c(Cl)c3)nc2c1N[C@H]1CC[C@H](CN(C)C)CC1
Method in brief: as §1

ralimetinib = compound: CC(C)(C)Cn1c(N)nc2ccc(-c3[nH]c(C(C)(C)C)nc3-c3ccc(F)cc3)nc21 [ralimetinib]
Method in brief: as §1

[2] = compound: CC(C)(O)CC(=O)NCCn1ccc2ncnc(Nc3ccc(Oc4cccc(C(F)(F)F)c4)c(Cl)c3)c21
Method in brief: as §1

[3] = compound: CC(C)C1=C2N=C(C=C(N2N=C1)NCC3=CC=CC=C3)NCCCCCCN
Method in brief: as §1

[4] = compound: CC1=C(C(CC(=O)N1)C2=CC=C(C=C2)C(F)(F)F)C(=O)NC3=C(C=C4C(=C3)C=NN4)F
Method in brief: as §1

[5] = compound: CC1=C(C2=C(C=C1)C(=O)C3=CC=CC=C3N2CCCN)C
Method in brief: as §1

[6] = compound: CC1=C(C=C(C=C1)NC(=O)C2=CC(=CC=C2)C(C)(C)C#N)NC3=CC4=C(C=C3)N=CN(C4=O)C
Method in brief: as §1

[7] = compound: CC1=C(C=C(C=C1)NC(=O)C2=CC(=CC=C2)N(C)C)NC(=O)C3=CC=C(C=C3)O
Method in brief: as §1

[8] = compound: CC1=CC=C(C=C1)SC2=C3C=C(SC3=CN=C2)C(=O)N
Method in brief: as §1

vemurafenib = compound: CCCS(=O)(=O)Nc1ccc(F)c(C(=O)c2c[nH]c3ncc(-c4ccc(Cl)cc4)cc23)c1F [vemurafenib]
Method in brief: as §1

[9] = compound: CCCS(=O)(=O)Nc1ccc(F)c(C(=O)c2c[nH]c3ncc(Cl)cc23)c1F
Method in brief: as §1

barasertib = compound: CCN(CCCOc1ccc2c(Nc3cc(CC(=O)Nc4cccc(F)c4)[nH]n3)ncnc2c1)CCOP(=O)(O)O [barasertib]
Method in brief: as §1

[10] = compound: CC[C@@H]1C(=O)N(C)c2cnc(Nc3ccc(C(=O)NC4CCN(C)CC4)cc3OC)nc2N1C1CCCC1
Method in brief: as §1

volasertib = compound: CC[C@@H]1C(=O)N(C)c2cnc(Nc3ccc(C(=O)N[C@H]4CC[C@H](N5CCN(CC6CC6)CC5)CC4)cc3OC)nc2N1C(C)C [volasertib]
Method in brief: as §1

[11] = compound: CCn1c(C(=O)N(C2CC2)C2CC2)cc2c3c(ncn3C)c(Nc3cc(C)n(C)n3)nc21
Method in brief: as §1

[12] = compound: CCn1cc(-c2ccnc3[nH]c(-c4cccc(CN(C)C)c4)cc23)c(-c2ccc(NC(=O)N(C)C)cc2)n1
Method in brief: as §1

[13] = compound: CN1CCC(CNc2ccc3ncc(-c4cccc(OC(F)(F)F)c4)n3n2)CC1
Method in brief: as §1

saracatinib = compound: CN1CCN(CCOc2cc(OC3CCOCC3)c3c(Nc4c(Cl)ccc5c4OCO5)ncnc3c2)CC1 [saracatinib]
Method in brief: as §1

sotrastaurin = compound: CN1CCN(c2nc(C3=C(c4c[nH]c5ccccc45)C(=O)NC3=O)c3ccccc3n2)CC1 [sotrastaurin]
Method in brief: as §1

Measured: log2 fold change

EAPP (UniProt Q56P03)
Chain of UniProt Q56P03 (Q56P03 whole entry, looked up): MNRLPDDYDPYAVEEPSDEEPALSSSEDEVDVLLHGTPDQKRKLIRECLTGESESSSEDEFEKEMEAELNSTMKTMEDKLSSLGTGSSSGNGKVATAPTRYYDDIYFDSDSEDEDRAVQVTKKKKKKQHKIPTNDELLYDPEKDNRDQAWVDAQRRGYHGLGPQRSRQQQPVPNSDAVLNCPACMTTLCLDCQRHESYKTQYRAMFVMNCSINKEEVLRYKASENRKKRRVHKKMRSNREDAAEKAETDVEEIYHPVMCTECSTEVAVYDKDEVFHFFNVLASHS
inactive: ibrutinib -0.105 | [1] 0.025 | ralimetinib -0.1 | [2] -0.059 | [3] -0.035 | [4] 0.037 | [5] -0.037 | [6] -0.015 | [7] 0.052 | [8] -0.042 | vemurafenib 0.246 | [9] 0.038 | barasertib -0.048 | [10] 0.06 | volasertib 0.02 | [11] 0.009 | [12] -0.085 | [13] -0.092 | saracatinib 0.034 | sotrastaurin -0.008

FNBP1L (UniProt Q5T0N5)
Chain of UniProt Q5T0N5 (Q5T0N5 whole entry, looked up): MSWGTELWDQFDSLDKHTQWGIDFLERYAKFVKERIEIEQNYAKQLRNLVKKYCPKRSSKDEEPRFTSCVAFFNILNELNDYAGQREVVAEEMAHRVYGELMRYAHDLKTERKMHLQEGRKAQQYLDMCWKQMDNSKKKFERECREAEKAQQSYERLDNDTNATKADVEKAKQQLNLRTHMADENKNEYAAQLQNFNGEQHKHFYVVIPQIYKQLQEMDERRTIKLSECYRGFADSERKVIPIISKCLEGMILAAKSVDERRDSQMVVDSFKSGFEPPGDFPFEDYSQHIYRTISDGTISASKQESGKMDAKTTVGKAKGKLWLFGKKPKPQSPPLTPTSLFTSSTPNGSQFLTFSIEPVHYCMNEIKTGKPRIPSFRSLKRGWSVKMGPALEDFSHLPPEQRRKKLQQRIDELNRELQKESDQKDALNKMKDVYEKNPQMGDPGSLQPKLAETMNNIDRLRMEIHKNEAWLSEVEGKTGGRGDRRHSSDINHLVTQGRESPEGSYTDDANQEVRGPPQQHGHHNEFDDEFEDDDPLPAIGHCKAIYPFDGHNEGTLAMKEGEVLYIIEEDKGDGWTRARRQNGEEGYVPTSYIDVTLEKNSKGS
inactive: ibrutinib 0.034 | [1] -0.006 | ralimetinib 0.055 | [2] -0.082 | [3] -0.003 | [4] 0 | [5] 0.066 | [6] -0.007 | [7] 0.035 | [8] 0.034 | vemurafenib 0.003 | [9] 0.029 | barasertib 0.167 | [10] -0.085 | volasertib -0.068 | [11] -0.013 | [12] -0.024 | [13] -0.019 | saracatinib -0.013 | sotrastaurin 0.048

FYB1 isoform 3 (UniProt O15117)
Chain of UniProt O15117 (O15117 whole entry, looked up): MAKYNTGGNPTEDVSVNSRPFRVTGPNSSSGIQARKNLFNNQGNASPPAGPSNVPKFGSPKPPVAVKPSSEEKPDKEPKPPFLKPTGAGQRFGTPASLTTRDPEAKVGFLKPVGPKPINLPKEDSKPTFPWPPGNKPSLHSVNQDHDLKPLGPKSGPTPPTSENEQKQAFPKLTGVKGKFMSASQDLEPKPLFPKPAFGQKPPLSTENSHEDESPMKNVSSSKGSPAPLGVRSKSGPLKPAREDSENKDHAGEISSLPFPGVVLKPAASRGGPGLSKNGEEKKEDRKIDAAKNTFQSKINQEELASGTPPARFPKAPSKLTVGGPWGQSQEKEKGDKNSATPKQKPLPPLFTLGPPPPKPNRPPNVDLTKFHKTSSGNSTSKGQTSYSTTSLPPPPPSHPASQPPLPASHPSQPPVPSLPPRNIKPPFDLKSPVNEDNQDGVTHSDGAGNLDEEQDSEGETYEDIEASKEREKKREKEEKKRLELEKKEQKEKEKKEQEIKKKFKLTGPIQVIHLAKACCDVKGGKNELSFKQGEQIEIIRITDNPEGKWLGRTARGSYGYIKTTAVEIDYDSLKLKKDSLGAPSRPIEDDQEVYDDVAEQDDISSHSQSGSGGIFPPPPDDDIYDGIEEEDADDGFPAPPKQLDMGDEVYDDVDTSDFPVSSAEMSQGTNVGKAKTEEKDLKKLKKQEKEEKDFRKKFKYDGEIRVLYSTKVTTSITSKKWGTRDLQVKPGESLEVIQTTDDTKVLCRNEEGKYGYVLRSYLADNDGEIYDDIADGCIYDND
inactive: ibrutinib -0.008 | [1] -0.01 | ralimetinib -0.022 | [2] -0.008 | [3] 0.005 | [4] -0.017 | [5] -0.042 | [6] 0.059 | [7] 0.008 | [8] -0.013 | vemurafenib -0.056 | [9] -0.011 | barasertib -0.003 | [10] 0.043 | volasertib -0.026 | [11] -0.018 | [12] 0.072 | [13] -0.101 | saracatinib 0.007 | sotrastaurin 0.008

EEFSEC (UniProt P57772)
Chain of UniProt P57772 (P57772 whole entry, looked up): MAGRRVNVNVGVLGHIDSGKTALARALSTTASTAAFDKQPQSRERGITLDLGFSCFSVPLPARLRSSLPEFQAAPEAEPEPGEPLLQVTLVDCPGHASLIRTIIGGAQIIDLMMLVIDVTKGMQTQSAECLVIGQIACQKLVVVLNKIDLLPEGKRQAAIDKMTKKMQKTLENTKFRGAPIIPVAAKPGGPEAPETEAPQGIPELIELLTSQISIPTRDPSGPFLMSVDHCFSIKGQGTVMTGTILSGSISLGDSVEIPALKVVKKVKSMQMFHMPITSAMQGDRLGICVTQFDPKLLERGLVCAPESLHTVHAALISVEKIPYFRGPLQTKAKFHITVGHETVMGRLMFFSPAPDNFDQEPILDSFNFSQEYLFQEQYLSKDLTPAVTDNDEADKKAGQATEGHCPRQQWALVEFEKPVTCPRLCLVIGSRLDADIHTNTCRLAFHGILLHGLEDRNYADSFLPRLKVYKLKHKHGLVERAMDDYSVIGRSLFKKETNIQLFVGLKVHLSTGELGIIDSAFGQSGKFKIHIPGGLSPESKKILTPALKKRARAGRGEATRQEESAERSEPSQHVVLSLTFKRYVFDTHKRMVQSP
inactive: ibrutinib 0.031 | [1] -0.03 | ralimetinib 0.019 | [2] -0.013 | [3] -0.025 | [4] -0.011 | [5] 0.005 | [6] 0.011 | [7] 0.039 | [8] 0.006 | vemurafenib 0.031 | [9] 0.024 | barasertib 0.031 | [10] -0.067 | volasertib -0.035 | [11] -0.012 | [12] -0.073 | [13] 0.009 | saracatinib -0.015 | sotrastaurin -0.016

GEMIN4 (UniProt P57678)
Chain of UniProt P57678 (P57678 whole entry, looked up): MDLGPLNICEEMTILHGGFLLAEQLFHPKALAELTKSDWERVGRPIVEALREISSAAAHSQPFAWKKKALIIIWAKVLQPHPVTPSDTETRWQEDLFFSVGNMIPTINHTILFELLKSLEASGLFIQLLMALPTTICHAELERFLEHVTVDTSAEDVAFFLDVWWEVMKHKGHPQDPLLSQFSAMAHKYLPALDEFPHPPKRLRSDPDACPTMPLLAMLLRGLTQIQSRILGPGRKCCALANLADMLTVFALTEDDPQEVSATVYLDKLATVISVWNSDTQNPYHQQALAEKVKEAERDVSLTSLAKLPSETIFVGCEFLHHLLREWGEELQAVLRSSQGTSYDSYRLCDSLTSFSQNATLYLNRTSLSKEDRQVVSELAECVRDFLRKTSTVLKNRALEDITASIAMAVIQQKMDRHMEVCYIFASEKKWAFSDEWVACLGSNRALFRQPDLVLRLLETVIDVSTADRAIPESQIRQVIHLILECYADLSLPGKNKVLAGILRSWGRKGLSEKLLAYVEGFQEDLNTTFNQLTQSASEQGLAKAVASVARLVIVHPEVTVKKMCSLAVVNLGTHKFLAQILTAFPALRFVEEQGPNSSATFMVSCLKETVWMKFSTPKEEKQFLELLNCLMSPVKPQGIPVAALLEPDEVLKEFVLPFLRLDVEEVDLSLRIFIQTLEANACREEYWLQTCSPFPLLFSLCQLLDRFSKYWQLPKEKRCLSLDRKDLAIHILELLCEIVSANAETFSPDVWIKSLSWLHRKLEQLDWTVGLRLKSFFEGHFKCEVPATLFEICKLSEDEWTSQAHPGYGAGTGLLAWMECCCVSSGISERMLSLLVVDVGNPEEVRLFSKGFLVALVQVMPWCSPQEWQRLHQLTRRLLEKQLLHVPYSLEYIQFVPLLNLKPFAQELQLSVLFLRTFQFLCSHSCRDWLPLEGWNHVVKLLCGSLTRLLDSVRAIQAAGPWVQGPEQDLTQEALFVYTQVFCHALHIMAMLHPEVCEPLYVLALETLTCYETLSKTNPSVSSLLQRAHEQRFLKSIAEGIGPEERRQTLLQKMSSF
inactive: ibrutinib 0.003 | [1] -0.028 | ralimetinib 0.056 | [2] 0.001 | [3] 0.051 | [4] 0.007 | [5] -0.048 | [6] -0.005 | [7] 0.059 | [8] 0.011 | vemurafenib 0.036 | [9] 0.025 | barasertib 0.041 | [10] -0.037 | volasertib -0.053 | [11] 0.023 | [12] -0.168 | [13] -0.091 | saracatinib 0.091 | sotrastaurin 0.041

FAM120B (UniProt Q96EK7)
inactive: ibrutinib 0.023 | [1] -0.003 | ralimetinib 0.035 | [2] -0.013 | [3] 0.031 | [4] -0.028 | [5] 0.002 | [6] 0.008 | [7] 0.041 | [8] 0.012 | vemurafenib 0.001 | [9] 0.045 | barasertib -0.009 | [10] 0.01 | volasertib -0.029 | [11] 0.033 | [12] -0.011 | [13] -0.085 | saracatinib 0.005 | sotrastaurin 0.008

ENSA isoform 3 (UniProt O43768)
Chain of UniProt O43768 (O43768 whole entry, looked up): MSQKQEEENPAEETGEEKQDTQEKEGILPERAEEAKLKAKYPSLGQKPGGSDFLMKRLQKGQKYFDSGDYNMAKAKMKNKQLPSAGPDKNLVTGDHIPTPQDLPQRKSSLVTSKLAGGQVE
inactive: ibrutinib 0.042 | [1] 0.015 | ralimetinib -0.019 | [2] 0.02 | [3] -0.013 | [4] -0.016 | [5] 0.039 | [6] -0.042 | [7] -0.057 | [8] -0.01 | vemurafenib -0.034 | [9] -0.016 | barasertib -0.052 | [10] 0.049 | volasertib 0.025 | [11] 0.033 | [12] 0.212 | [13] -0.058 | saracatinib -0.021 | sotrastaurin -0.007

EDC4 (UniProt Q6P2E9)
Chain of UniProt Q6P2E9 (Q6P2E9 whole entry, looked up): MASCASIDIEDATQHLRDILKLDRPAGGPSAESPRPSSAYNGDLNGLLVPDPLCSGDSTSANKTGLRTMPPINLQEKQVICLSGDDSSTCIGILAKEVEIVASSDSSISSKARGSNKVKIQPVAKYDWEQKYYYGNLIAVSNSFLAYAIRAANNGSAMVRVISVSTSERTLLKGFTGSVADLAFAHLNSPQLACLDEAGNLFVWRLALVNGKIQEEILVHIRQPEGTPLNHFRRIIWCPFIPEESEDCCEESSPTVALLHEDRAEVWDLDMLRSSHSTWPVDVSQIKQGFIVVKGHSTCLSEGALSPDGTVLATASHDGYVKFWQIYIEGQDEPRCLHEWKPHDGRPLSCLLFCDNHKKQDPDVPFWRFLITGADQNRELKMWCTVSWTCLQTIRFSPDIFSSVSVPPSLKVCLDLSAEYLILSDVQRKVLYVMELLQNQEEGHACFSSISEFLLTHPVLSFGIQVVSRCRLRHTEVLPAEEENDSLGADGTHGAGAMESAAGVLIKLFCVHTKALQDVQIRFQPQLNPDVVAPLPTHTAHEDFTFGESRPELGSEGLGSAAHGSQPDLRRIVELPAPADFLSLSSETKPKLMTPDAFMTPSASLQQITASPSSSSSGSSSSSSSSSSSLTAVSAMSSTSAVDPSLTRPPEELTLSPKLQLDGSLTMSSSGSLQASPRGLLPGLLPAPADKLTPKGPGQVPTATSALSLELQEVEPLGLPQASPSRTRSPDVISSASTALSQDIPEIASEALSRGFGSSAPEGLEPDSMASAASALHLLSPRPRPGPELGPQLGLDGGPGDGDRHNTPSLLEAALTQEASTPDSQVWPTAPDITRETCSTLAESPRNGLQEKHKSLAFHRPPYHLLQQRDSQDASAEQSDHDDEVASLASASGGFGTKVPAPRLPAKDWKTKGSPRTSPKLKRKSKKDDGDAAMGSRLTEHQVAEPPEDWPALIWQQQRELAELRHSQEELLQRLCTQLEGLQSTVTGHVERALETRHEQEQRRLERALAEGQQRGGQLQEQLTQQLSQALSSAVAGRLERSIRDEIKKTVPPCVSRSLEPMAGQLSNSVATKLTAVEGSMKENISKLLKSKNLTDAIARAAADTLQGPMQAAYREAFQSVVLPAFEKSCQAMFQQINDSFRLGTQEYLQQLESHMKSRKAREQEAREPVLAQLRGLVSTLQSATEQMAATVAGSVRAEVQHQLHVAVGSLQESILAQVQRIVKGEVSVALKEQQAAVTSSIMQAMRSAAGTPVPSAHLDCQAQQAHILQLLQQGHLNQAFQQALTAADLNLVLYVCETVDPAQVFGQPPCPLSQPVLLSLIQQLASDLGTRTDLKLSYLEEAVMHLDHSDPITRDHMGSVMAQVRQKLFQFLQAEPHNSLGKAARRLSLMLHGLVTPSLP
inactive: ibrutinib -0.001 | [1] 0.001 | ralimetinib 0.028 | [2] -0.009 | [3] -0.011 | [4] 0.004 | [5] -0.006 | [6] 0.006 | [7] 0 | [8] -0.019 | vemurafenib 0.053 | [9] 0.004 | barasertib 0.026 | [10] -0.013 | volasertib -0.015 | [11] 0.015 | [12] -0.055 | [13] 0.001 | saracatinib 0.011 | sotrastaurin 0.011

From the supplement of paper PMC10849652
